PubChem BioAssay AID449739 (Vanderbilt High Throughput Screening Facility, 2010)
In all, about 100,000 compounds went through this assay and about 4,200 (4.2%) were called active.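 How the source made its calls: active means single-dose well whose peak fluorescence ratio is a statistical outlier from its plate by either plate-standardised score or position-corrected B-score; inactive means the rest.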 What follows is part of a selection rich in actives, with near analogues and random picks from the rest.

The compounds below were run against Voltage-dependent T-type calcium channel subunit alpha-1H (Homo sapiens) (UniProt O95180) (assay: Cav3.2 calcium influx blockers – cell-based, Fluo-4 calcium fluorescence, FDSS, MLSMR library, primary screen (AID 449739)). Details: Cav3.2-expressing cells, at 10 µM, stronger effect = lower value.
Voltage-dependent T-type calcium channel subunit alpha-1H (Homo sapiens), sequence (O95180 whole entry, looked up): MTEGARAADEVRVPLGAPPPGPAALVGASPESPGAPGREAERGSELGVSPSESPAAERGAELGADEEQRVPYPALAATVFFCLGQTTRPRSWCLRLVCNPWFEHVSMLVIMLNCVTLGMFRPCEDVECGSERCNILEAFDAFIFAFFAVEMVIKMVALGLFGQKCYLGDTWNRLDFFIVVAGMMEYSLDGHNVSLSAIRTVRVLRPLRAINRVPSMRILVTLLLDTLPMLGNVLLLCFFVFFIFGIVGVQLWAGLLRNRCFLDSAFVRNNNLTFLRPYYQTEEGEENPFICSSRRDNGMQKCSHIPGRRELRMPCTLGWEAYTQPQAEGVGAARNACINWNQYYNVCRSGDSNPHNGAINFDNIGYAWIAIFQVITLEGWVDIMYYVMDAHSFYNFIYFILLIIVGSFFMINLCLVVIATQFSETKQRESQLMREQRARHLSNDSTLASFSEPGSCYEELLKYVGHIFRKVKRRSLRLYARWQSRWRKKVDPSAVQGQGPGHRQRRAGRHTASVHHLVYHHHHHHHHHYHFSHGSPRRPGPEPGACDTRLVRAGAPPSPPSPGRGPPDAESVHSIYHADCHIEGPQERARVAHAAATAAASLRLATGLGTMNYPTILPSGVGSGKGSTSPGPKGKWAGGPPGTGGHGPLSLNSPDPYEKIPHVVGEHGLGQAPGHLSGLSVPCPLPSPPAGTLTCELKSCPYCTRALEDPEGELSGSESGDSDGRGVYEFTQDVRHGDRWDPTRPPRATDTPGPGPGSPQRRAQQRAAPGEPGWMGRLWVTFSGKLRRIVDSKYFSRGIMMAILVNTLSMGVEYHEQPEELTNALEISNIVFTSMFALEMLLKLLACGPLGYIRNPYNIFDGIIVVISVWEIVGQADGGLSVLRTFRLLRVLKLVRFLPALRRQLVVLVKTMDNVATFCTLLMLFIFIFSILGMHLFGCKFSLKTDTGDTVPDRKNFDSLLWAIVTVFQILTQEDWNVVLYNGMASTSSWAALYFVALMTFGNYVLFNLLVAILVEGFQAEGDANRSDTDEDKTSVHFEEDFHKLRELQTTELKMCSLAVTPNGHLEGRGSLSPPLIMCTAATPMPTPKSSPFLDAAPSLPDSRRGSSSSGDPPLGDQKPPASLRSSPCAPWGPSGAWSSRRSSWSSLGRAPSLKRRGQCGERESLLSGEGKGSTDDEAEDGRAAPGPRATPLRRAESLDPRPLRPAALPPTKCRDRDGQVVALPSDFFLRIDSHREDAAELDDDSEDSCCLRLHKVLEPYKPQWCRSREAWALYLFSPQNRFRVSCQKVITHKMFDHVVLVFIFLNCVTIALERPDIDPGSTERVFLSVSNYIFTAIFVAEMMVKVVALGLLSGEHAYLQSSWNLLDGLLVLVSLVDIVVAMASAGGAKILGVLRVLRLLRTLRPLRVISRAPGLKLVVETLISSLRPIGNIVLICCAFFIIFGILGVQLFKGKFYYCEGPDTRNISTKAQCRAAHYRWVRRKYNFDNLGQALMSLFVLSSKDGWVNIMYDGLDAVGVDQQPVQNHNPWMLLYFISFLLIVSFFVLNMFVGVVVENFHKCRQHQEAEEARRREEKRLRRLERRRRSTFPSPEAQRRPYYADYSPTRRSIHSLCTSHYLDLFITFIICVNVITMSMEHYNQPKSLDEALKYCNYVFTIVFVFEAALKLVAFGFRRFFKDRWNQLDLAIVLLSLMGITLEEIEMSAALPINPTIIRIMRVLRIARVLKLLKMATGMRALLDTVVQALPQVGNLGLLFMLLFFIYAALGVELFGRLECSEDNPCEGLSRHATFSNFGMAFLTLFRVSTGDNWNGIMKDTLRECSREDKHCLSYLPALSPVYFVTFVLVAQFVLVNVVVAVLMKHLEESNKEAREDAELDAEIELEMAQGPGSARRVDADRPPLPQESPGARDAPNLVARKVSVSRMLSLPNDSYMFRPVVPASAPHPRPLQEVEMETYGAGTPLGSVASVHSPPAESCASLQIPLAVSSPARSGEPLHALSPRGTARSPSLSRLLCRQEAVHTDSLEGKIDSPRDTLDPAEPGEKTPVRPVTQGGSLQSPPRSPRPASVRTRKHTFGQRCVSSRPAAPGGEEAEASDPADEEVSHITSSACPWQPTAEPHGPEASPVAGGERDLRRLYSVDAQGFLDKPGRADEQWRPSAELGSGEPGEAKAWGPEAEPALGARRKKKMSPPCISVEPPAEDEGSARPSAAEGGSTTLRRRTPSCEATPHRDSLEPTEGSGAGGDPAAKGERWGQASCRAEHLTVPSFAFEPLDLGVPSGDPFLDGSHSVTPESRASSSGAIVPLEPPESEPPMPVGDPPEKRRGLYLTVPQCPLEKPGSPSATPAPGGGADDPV
With `CCOC(=O)c1c(N)n(CCN2CCOCC2)c2nc3ccccc3nc12` the B-score was 0.618 (inactive).
With `CCCC[N+]1(C)C2CC(OC(=O)C(CO)c3ccccc3)CC1C1OC12` (stereo not given) the B-score was -0.292 (inactive).
With `COc1c(O)ccc2c1-c1c3c(cc4c1C(C2)N(C)CC4)OCO3` (stereo not given) the B-score was 0.137 (inactive).
With `COC(=O)C1=C(c2ccccc2)C[C@@H]2CC[C@H]1N2C(=O)N1CCCCC1` the B-score was 0.364 (inactive).
With `COC(=O)C1=C(c2cc3ccccc3s2)C[C@@H]2CC[C@H]1N2C(=O)NCc1cccc2ccccc12` the B-score was -4.11 (active).
In the case of `CC1C2Cn3c(nc4ccccc43)C1N(C)O2` (stereo not given), the B-score is reported as 0.301 (inactive).
With `COC(=O)C1=C(c2cc3ccccc3s2)C[C@@H]2CC[C@H]1N2C(=O)NC(C)C` the B-score was 0.726 (inactive).
For `COc1ccc2c(c1)[C@]13CCCCC1C(C2)N(C)CC3` (stereo not given in full), the B-score was 1.06 (inactive).
`CCC(=NCCCO)c1c(O)n(-c2ccc(OC)cc2)c(=O)[nH]c1=O` was tested, and the B-score was -0.0478 (inactive).
`CCOC(=O)c1c(N)n(Cc2ccccc2)c2nc3ccccc3nc12` was tested, and the B-score was -0.856 (inactive).
`CCCCCn1c(=O)c(C(=O)Nc2c(C)n(C)n(-c3ccccc3)c2=O)c(O)c2ccccc21` was tested, and the B-score was -7.21 (active).
In the case of `COC(=O)C1=C(c2cc3ccccc3o2)C[C@@H]2CC[C@H]1N2C(=O)NC1CCCCC1`, the B-score is reported as -0.929 (inactive).
In the case of `CC[C@H]1CC2CN3CCc4c([nH]c5ccccc45)C(C(=O)OC)(C2)C13` (stereo not given in full), the B-score is reported as -1.28 (inactive).
`CCCCCn1c(=O)c(C(=O)NCc2ccccn2)c(O)c2ccccc21` was tested, and the B-score was -1.65 (inactive).
For `CCCCCCN=C(CC)c1c(O)n(CCCC)c(=O)[nH]c1=O`, the B-score was -6.91 (active).
With `Cc1ccc(N(C)C(=O)Oc2cccc3ccc(C)nc23)cc1` the B-score was -6.07 (active).
`COc1cc(Cn2c(N)c(C(=O)NCc3ccco3)c3nc4ccccc4nc32)cc(OC)c1OC` was tested, and the B-score was -1.47 (active).
With `C[N+]1(C)CCOC(O)(c2ccc(-c3ccc(C4(O)C[N+](C)(C)CCO4)cc3)cc2)C1` (stereo not given) the B-score was 0.445 (inactive).
In the case of `CN(C)C(=O)NC(O)C(Cl)(Cl)Cl` (stereo not given), the B-score is reported as -0.859 (inactive).
`COC(=O)C1=C(c2cc3ccccc3s2)C[C@@H]2CC[C@H]1N2C(=O)NCCO` was tested, and the B-score was 0.584 (inactive).
With `COc1ccc2c(c1O)-c1cccc3c1[C@@H](C2)N(C)CC3` the B-score was -2.61 (inactive).
In the case of `C=CC12CN(C)[C@@H]3C4CO[C@H](C[C@H]41)[C@]1(C(=O)Nc4ccccc41)[C@@H]32` (stereo not given in full), the B-score is reported as -0.174 (inactive).
`NCC(O)c1ccc(O)cc1` (stereo not given) was tested, and the B-score was 1.98 (inactive).
For `COC(=O)C1=C(c2ccccc2)C[C@@H]2CC[C@H]1N2C(=O)NCc1ccco1`, the B-score was 0.641 (inactive).
`O=C(COc1ccc2ccccc2c1)N1CCN(Cc2ccncc2)CC1` was tested, and the B-score was 0.31 (inactive).
`CCCCn1c(O)c(C(CC)=NCc2ccco2)c(=O)[nH]c1=O` was tested, and the B-score was -0.626 (inactive).
In the case of `CC(C)(C)c1ccc(CN2C(=O)CN=C(c3ccccc3)c3ccccc32)cc1`, the B-score is reported as -5.08 (active).
`CNCC(O)c1cc(F)c(OCc2ccccc2)c(OCc2ccccc2)c1F` (stereo not given) was tested, and the B-score was -0.0158 (inactive).
For `C[C@@]1([C@@H](NP(=O)(c2ccccc2)c2ccccc2)c2ccccc2)C[C@H]1CCO`, the B-score was -0.319 (inactive).
For `CC(C)(C)[C@]1(O)C[C@@H]2OC(=O)C[C@@]23C(=O)O[C@@H]2OC(=O)[C@H](O)[C@]213`, the B-score was 0.0998 (inactive).
